# Targets with a hit are over-represented here; the source holds about 8,800 in all. About 0.5% of all pairs of compound and target were hits. A number with no mark means an inactive call.
# How the values were obtained:
# Experiment in all cases: log2 fold change, soluble protein after heating vs DMSO (PISA); higher = thermal stabilisation; K562 lysate, 10 uM; active = over 0.2 and 3.5 SD of the protein, either way, in both replicates (recomputed)
# [1] = compound: C#Cc1cccc(Nc2ncnc3cc(OCCOC)c(OCCOC)cc23)c1 [erlotinib]
# Outline: (§1)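 K562 pellets were dounce-homogenised in PBS pH 7.4 with 1 mM MgCl2, and the crude extract at 1 mg/mL protein was treated with 10 μM compound for 30 min. Aliquots were heated for 3 min across 48°C-58°C, pooled, and brought to 0.5% NP-40 at 4°C; soluble protein was the supernatant after 21,000xg for 90 min. Soluble protein was quantified by TMTpro 16plex LC-MS/MS with channel sums equalised, and reported as log2 fold change in thermal stability against DMSO controls, with values from duplicates.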
# [2] = compound: C/C(=N\NC(=O)C1=CC(=CC=C1)S(=O)(=O)N2CCOCC2)/C3=C(C=CC(=C3)Cl)O
# Outline: as §1
# [3] = compound: C1=CC(=CC=C1C2=NC3=C(N2)C=C(C=C3)C(=O)N)OC4=CC=C(C=C4)Cl
# Outline: as §1
# [4] = compound: C1=CC2=C(C=CC(=C2)/C=C\3/C(=O)NC(=NCC4=CC=CS4)S3)N=C1
# Outline: as §1
# [5] = compound: C1=CC2=NC=CN=C2C=C1/C=C/3\C(=O)NC(=O)S3
# Outline: as §1
# [6] = compound: C1=CC=C(C=C1)C2=NC(=C(N2)C3=CC=NC=C3)C4=CC(=C(C=C4)Cl)O
# Outline: as §1
# [7] = compound: C1=CC=C2C(=C1)C3=NNC4=CC=CC(=C43)C2=O
# Outline: as §1
# [8] = compound: C1CCN(C1)C(=O)NC2=CC=CC(=C2)NC3=NC=C(C(=N3)NCCC4=CN=CN4)Br
# Outline: as §1
# [9] = compound: C1CN(CCC1(CC2=CC=C(C=C2)Cl)N)C3=NC=NC4=C3C=CN4
# Outline: as §1
# [10] = compound: C1COCCN1CCN2C3=CC=CC=C3N=C2NC(=O)C4=CC(=CC=C4)[N+](=O)[O-] [IRAK-1-4 Inhibitor I]
# Outline: as §1
# [11] = compound: C=CC(=O)N1CCC[C@@H](n2nc(-c3ccc(Oc4ccccc4)cc3)c3c(N)ncnc32)C1 [ibrutinib]
# Outline: as §1
# [12] = compound: CC(=O)c1cnc2ccc(-c3cc(Cl)c(O)c(Cl)c3)nc2c1N[C@H]1CC[C@H](CN(C)C)CC1
# Outline: as §1
# [13] = compound: CC(C)(C)Cn1c(N)nc2ccc(-c3[nH]c(C(C)(C)C)nc3-c3ccc(F)cc3)nc21 [ralimetinib]
# Outline: as §1
# [14] = compound: CC(C)(O)CC(=O)NCCn1ccc2ncnc(Nc3ccc(Oc4cccc(C(F)(F)F)c4)c(Cl)c3)c21
# Outline: as §1
# [15] = compound: CC(C)C1=C2N=C(C=C(N2N=C1)NCC3=CC=CC=C3)NCCCCCCN
# Outline: as §1
# [16] = compound: CC1=C(C(CC(=O)N1)C2=CC=C(C=C2)C(F)(F)F)C(=O)NC3=C(C=C4C(=C3)C=NN4)F
# Outline: as §1
# [17] = compound: CC1=C(C2=C(C=C1)C(=O)C3=CC=CC=C3N2CCCN)C
# Outline: as §1
# [18] = compound: CC1=C(C=C(C=C1)NC(=O)C2=CC(=CC=C2)C(C)(C)C#N)NC3=CC4=C(C=C3)N=CN(C4=O)C
# Outline: as §1
# [19] = compound: CC1=C(C=C(C=C1)NC(=O)C2=CC(=CC=C2)N(C)C)NC(=O)C3=CC=C(C=C3)O
# Outline: as §1
# [20] = compound: CC1=CC=C(C=C1)SC2=C3C=C(SC3=CN=C2)C(=O)N
# Outline: as §1
# Chain of UniProt Q13948 (Q13948 whole entry, looked up): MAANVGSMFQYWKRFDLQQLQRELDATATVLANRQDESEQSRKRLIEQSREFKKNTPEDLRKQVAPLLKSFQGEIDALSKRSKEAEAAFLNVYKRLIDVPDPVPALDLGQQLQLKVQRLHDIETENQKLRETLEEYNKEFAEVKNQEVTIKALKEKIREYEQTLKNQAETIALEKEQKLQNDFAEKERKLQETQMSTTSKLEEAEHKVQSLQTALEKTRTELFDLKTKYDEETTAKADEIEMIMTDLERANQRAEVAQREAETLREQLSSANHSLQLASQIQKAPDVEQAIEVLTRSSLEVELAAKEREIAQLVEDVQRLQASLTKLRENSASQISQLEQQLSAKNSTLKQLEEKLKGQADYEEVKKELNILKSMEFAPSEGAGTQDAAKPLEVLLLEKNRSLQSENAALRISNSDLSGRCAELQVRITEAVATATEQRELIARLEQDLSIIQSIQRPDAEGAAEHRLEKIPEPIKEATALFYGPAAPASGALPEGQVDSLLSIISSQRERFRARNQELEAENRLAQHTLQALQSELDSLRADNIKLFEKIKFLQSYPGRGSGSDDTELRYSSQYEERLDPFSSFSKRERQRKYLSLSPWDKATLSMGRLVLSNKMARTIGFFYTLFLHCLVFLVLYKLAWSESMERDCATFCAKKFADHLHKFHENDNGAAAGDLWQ
# Chain of UniProt Q9H078 (Q9H078 whole entry, looked up): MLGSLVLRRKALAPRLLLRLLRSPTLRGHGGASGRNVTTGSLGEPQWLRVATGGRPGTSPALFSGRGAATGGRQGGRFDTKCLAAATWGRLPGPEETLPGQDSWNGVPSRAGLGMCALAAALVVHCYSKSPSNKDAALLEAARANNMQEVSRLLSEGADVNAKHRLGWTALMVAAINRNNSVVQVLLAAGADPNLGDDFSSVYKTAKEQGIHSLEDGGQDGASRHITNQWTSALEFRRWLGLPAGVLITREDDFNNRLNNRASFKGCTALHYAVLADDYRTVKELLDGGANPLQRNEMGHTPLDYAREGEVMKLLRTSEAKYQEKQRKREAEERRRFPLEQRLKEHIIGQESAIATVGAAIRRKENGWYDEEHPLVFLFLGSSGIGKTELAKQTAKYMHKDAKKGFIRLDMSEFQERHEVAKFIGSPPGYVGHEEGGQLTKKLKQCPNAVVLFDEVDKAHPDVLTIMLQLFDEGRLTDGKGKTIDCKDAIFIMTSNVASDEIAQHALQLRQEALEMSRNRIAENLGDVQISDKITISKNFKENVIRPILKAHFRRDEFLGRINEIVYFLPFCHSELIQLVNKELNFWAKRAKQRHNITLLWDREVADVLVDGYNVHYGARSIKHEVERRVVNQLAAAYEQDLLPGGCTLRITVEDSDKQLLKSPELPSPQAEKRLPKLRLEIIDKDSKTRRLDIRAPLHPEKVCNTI
# Chain of UniProt Q7Z460 (Q7Z460 whole entry, looked up): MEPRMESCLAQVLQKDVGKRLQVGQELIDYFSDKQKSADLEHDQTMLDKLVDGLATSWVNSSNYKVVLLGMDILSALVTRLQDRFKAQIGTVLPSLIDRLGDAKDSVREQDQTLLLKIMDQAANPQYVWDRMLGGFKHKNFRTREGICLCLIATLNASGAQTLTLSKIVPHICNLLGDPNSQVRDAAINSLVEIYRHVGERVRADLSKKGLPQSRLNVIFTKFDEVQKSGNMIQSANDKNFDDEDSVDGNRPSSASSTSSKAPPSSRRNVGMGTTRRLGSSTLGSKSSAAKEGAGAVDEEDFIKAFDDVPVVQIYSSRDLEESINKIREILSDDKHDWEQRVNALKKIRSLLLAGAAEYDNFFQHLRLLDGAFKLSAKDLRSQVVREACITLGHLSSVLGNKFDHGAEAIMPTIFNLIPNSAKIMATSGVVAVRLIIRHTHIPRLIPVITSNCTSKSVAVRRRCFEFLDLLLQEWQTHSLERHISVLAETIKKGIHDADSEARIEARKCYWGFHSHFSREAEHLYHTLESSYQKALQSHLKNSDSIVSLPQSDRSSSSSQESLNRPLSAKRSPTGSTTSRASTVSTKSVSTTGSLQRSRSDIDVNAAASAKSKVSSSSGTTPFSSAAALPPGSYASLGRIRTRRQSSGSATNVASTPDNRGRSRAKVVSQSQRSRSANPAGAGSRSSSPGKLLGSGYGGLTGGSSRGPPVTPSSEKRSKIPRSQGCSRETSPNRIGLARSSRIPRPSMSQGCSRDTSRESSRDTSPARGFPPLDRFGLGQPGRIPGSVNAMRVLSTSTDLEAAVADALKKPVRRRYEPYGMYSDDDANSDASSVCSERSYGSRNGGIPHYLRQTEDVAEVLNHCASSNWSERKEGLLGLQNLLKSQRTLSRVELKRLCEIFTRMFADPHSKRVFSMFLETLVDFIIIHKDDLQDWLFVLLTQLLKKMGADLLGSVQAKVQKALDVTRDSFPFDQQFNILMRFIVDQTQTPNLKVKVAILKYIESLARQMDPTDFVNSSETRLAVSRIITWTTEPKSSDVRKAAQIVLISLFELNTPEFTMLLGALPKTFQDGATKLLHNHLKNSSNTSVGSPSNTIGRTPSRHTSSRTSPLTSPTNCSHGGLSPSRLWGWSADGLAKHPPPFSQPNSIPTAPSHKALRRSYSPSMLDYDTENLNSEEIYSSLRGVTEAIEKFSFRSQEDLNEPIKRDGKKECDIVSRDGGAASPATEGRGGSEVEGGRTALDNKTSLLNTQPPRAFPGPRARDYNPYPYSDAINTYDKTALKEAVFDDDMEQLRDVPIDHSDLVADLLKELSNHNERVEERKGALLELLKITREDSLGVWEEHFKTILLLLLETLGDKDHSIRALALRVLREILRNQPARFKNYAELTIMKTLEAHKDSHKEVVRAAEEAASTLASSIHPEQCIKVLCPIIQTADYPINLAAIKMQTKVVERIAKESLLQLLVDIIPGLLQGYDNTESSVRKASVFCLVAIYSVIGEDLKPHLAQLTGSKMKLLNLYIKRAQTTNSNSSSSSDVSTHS
# Chain of UniProt Q8NF50 (Q8NF50 whole entry, looked up): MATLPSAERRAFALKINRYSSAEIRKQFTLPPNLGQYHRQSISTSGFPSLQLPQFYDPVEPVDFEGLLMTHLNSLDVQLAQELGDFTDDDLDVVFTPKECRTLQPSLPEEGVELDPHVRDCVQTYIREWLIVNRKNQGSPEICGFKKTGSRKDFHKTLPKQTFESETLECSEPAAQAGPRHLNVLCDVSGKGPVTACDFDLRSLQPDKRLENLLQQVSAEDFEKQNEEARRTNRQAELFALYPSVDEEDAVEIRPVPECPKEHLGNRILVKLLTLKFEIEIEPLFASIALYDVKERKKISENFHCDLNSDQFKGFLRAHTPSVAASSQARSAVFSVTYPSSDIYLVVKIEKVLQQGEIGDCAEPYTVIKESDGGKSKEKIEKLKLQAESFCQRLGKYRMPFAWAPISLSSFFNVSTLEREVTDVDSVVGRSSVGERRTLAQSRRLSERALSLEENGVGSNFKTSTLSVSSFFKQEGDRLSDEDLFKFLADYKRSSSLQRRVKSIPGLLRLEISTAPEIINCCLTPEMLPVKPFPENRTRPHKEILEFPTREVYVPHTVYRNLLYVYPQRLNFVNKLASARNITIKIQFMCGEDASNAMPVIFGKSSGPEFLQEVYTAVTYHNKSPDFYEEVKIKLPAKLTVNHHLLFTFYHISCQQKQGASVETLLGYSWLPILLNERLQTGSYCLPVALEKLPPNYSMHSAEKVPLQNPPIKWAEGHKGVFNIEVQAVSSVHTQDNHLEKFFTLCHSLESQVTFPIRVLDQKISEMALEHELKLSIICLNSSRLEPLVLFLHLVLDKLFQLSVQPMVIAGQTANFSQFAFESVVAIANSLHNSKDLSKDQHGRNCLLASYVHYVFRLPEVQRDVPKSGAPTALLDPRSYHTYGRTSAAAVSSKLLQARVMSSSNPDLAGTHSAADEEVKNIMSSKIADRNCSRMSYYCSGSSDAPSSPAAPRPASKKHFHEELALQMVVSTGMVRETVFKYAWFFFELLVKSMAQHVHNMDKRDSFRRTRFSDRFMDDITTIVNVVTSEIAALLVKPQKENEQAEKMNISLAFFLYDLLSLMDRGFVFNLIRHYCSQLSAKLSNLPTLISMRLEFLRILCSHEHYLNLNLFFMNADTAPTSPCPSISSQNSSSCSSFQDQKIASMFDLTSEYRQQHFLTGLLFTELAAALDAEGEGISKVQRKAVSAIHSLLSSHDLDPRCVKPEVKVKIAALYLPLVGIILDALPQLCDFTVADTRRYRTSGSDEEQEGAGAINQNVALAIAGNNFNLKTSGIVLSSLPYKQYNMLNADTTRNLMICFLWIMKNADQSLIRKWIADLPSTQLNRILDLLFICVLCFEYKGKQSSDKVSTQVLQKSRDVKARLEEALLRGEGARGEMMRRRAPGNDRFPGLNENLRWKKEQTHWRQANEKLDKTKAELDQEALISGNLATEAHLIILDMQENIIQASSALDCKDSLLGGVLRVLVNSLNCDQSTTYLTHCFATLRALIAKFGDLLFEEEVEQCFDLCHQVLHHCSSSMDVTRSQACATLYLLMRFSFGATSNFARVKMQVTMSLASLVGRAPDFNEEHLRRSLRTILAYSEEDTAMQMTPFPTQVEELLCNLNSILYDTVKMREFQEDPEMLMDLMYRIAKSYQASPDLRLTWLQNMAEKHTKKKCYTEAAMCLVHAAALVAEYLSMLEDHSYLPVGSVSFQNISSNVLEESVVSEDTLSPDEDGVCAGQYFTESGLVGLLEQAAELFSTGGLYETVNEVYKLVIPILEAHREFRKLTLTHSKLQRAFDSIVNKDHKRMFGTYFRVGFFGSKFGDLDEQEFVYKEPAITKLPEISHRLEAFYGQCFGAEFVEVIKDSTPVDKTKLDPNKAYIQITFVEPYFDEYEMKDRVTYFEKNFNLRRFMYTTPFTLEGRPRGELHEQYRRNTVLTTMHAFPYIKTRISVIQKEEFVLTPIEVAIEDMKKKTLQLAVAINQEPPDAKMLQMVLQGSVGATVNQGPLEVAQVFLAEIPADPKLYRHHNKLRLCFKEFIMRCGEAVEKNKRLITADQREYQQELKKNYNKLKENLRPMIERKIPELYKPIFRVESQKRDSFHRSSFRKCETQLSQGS
Target,log2 fold change [1],log2 fold change [2],log2 fold change [3],log2 fold change [4],log2 fold change [5],log2 fold change [6],log2 fold change [7],log2 fold change [8],log2 fold change [9],log2 fold change [10],log2 fold change [11],log2 fold change [12],log2 fold change [13],log2 fold change [14],log2 fold change [15],log2 fold change [16],log2 fold change [17],log2 fold change [18],log2 fold change [19],log2 fold change [20]
DCP2 (UniProt Q8IU60),0.005,0.039,-0.029,-0.064,-0.037,-0.007,0.001,0.025,-0.014,-0.017,-0.005,-0.005,0.067,0.003,0.006,0.021,0.034,-0.043,0.081,-0.002
CRABP2 (UniProt P29373),0.026,-0.112,-0.017,-0.063,0.2,-0.042,-0.151,0.399 (active),0.309,-0.024,-0.039,0.061,0.097,-0.015,-0.002,0.176,-0.088,-0.028,0.082,-0.03
DOCK8 (UniProt Q8NF50),-0.001,-0.073,-0.016,0.018,0.005,0.017,-0.023,0.04,-0.021,0.014,-0.033,-0.012,0.03,0.047,0.003,-0.005,0.022,0.004,0.057,-0.011
COPZ1 isoform 4 (UniProt P61923),-0.029,0.065,-0.05,-0.036,-0.142,-0.006,0,-0.08,-0.028,-0.015,0.123,0.007,0,0.013,0.02,-0.054,0.037,0.03,-0.012,0.117
DPH5 isoform 5 (UniProt Q9H2P9),0.008,-0.028,-0.025,0.066,-0.017,0.074,0.046,-0.027,0.027,0.009,0.043,-0.027,-0.031,0,0.298,-0.034,-0.111,-0.007,-0.037,0.04
DOCK7 (UniProt Q96N67),0.078,0.009,-0.045,-0.041,-0.126,0.014,-0.023,-0.003,0.016,0.024,-0.117,-0.009,0.077,-0.054,0.021,0.03,-0.078,0.009,0.065,-0.028
COG2 (UniProt Q14746),0.009,0.036,-0.021,-0.022,-0.032,-0.017,-0.001,0.011,0.031,0.03,-0.029,-0.023,0.017,-0.017,0,0.023,-0.035,-0.019,0.062,-0.009
COG3 (UniProt Q96JB2),0.045,0.053,-0.037,-0.049,-0.008,-0.022,-0.056,-0.02,-0.01,0.012,0.026,-0.008,0.052,-0.042,-0.04,0.006,-0.019,0.02,0.044,0.02
CNOT2 (UniProt Q9NZN8),0.016,0.013,0.021,0.015,-0.016,-0.011,0.014,0.004,0.012,0.007,0.022,0.037,0.016,-0.013,-0.001,-0.01,0.03,0.006,-0.007,0.011
CLPTM1L (UniProt Q96KA5),-0.019,0.014,-0.143,-0.01,0.009,-0.052,-0.197,-0.059,0.091,-0.01,,-0.011,0.041,-0.041,0.048,0.058,0.081,-0.024,0.039,-0.005
CLCN3 (UniProt P51790),-0.047,0.043,-0.067,0.06,0.016,-0.02,0.084,-0.043,-0.117,0.083,,0.038,0.038,0.05,-0.089,-0.03,0.024,-0.155,-0.017,0.079
CLUH (UniProt O75153),-0.011,0.018,-0.006,0.051,0.21,-0.013,-0.014,-0.009,-0.005,-0.007,,0.093,0.008,-0.004,-0.044,-0.01,0,-0.001,0.006,0.008
CSPP1 (UniProt Q1MSJ5),-0.028,-0.094,0.079,0.017,-0.088,0.021,-0.137,-0.02,0.007,-0.026,0.052,0,0,0.026,-0.023,0,-0.015,-0.074,-0.006,0.084
CLASP1 (UniProt Q7Z460),0.042,0.082,-0.029,-0.022,0.01,0.026,-0.041,-0.035,0.02,0.029,,0.013,0.02,0.024,0.01,0.018,0.004,0.02,0.036,0.001
CSNK1E (UniProt P49674),-0.003,0.006,0.161,0.047,0.018,0.297 (active),0.345 (active),-0.056,0.009,-0.032,0.029,0.287,0.208,-0.026,-0.04,-0.012,-0.064,-0.049,-0.028,-0.039
DNAH5 (UniProt Q8TE73),-0.006,-0.008,0,-0.024,0.015,0.004,-0.056,,,-0.015,-0.064,-0.009,-0.045,-0.138,0.076,0.062,0.014,,0.019,0.086
DNAJC5 (UniProt Q9H3Z4),-0.003,0.037,-0.018,-0.021,0.053,0.033,0,0.049,-0.005,-0.012,-0.029,-0.072,-0.013,-0.043,-0.044,0.06,-0.008,0.048,-0.036,-0.116
CLCN3 isoform 2 (UniProt P51790),0.003,0.083,-0.061,-0.005,-0.004,-0.042,0.013,-0.032,0.029,0.068,,0.029,0.02,-0.032,-0.035,-0.017,-0.066,0.029,0.048,-0.013
DPY19L3 (UniProt Q6ZPD9),-0.131,0.007,-0.097,0.101,0.211,,-0.2,0.005,0.008,,-0.111,0.012,,,-0.224,,,0.047,,-0.017
CYP2S1 isoform 2 (UniProt Q96SQ9),-0.026,-0.291,-0.018,-0.096,,0.07,-0.123,-0.198,0.08,-0.044,,0.146,0.048,0,0.061,,-0.084,-0.028,0.07,-0.229
CLPB isoform 2 (UniProt Q9H078),0.023,-0.029,-0.028,0.02,-0.047,-0.018,0.006,0.022,0.055,-0.002,,-0.016,0.002,-0.024,-0.006,0.002,-0.054,-0.011,0.025,0.012
CUX1 isoform 2 (UniProt Q13948),-0.029,-0.003,-0.229,0.034,,-0.011,0.02,-0.015,-0.008,0.029,,0.07,-0.069,0.052,-0.16,,-0.027,0.385,0.043,-0.086
"CLUH, A0A494C0R8",0.077,-0.023,-0.041,0.02,0.225,0,-0.114,0.05,-0.063,0.008,,0.138,0.053,-0.043,0.002,-0.128,0,0.016,-0.035,0.029
CNOT4 isoform 9 (UniProt O95628),0,0.005,0.015,-0.04,0,-0.105,0.015,0.003,-0.013,0.054,0.052,-0.019,0.043,-0.084,-0.003,,0.032,-0.138,-0.02,0.013

# — the supplement of paper PMC10849652
